# From PubChem BioAssay AID741 (SRMLSC, 2007)
# Results filed as inconclusive are left out. Activity calls are given as the source filed them. No stated cut-off is given here; in the data, active means toxicity enhancement factor above about 0.054; inconclusive means between about 0.00067 and that limit; inactive means weaker than that.
# Assay: MRP-overexpressing cell chemosensitization – dose response (AID 741)
# Details: MRP-overexpressing cells, viability with/without cytotoxic drug; slope difference: measured here: slope difference tox minus reversal, stronger effect = higher value; toxicity enhancement factor: stronger effect = higher value; viability: measured here: viability series, compound alone, at 10 µM, stronger effect = lower value
Structure (SMILES),slope difference,toxicity enhancement factor,viability
CCOc1ccccc1Nc1nc(N)nc(CN(C)C2CCCCC2)n1,-0.105,-0.0012 (inactive),92.2%
CC1(C)CC(=O)C2=C(C1)N(c1cccc(O)c1)C1=C(C2)C(=O)CC(C)(C)C1,3.34,0.0743 (active),87.2%
C=CCOc1nc2c(c(=O)n(C)c(=O)n2C)n1Cc1c(Cl)cccc1Cl,-0.654,-0.0108 (inactive),63.6%
O=c1[nH]c2ccc(Br)cc2c(-c2ccccc2)c1N1CCOCC1,2.74,0.0679 (active),74.8%
O=C(CSc1nnc(CN2CCOCC2)n1-c1ccc(Cl)cc1)Nc1cc(Cl)ccc1O,2.56,0.0702 (active),67.3%
Cc1cccc2cc(CN(Cc3nnnn3C3CCCCC3)C3CCCC3)c3nnnn3c12,3.91,0.117 (active),74.2%
CCCCC1C(=O)N(c2ccccc2)N(c2ccccc2)C1=O,-0.496,-0.0047 (inactive),101%
O=C1Nc2cc(C(=O)N3CCN(Cc4ccccc4)CC3)ccc2SC1N1CCOCC1 (stereo unspecified),-0.0531,-0.0007 (inactive),83.2%
CC(=O)Nc1ccc(S(=O)(=O)NCCC(=O)NCCc2ccc(F)cc2)cc1,0.0009,0 (inactive),87.3%
CCc1nc(SCC(=O)Nc2c(C)nn(C)c2C)c2cnn(-c3ccccc3)c2n1,-0.333,-0.0042 (inactive),79.1%
Clc1cnc(N/N=C/c2cccs2)c(Cl)c1,-0.68,-0.0069 (inactive),96.8%
Cn1c(=O)c2c(nc(NC3CCCCC3)n2CC(O)COc2ccccc2)n(C)c1=O (stereo unspecified),-0.557,-0.0085 (inactive),68.8%
Cc1ccc(N2C(N)=C(C#N)C(c3cccnc3)C3=C2CCCC3=O)cc1 (stereo unspecified),2.44,0.0726 (active),62.7%
O=C(NCc1ccccn1)c1cn(CCc2ccccc2)nn1,-0.117,-0.0012 (inactive),97.1%
O=C(c1ccccc1)c1ccc2n1CCC2C(=O)O (stereo unspecified),-0.0977,-0.001 (inactive),106%
COC(=O)Nc1ccc(S(=O)(=O)Nc2cccc3ccccc23)cc1,-0.0221,-0.0003 (inactive),77.7%
CCCN1C2=C(C(=O)CC(C)(C)C2)C(c2ccc(F)cc2)C2=C1c1ccccc1C2=O (stereo unspecified),3.28,0.126 (active),64.6%
CCn1c(N)c(C(=O)N2CCOCC2)sc1=S,-0.557,-0.0052 (inactive),101%
COC(=O)Nc1ccc(S(=O)(=O)N2c3ccccc3CCC2C)cc1 (stereo unspecified),-2.95,-0.0581 (inactive),20.1%
Cc1cccc2cc(CN(Cc3nnnn3Cc3ccco3)C3CCCC3)c3nnnn3c12,-1.43,-0.027 (inactive),51.1%
C=CCSc1nnc2n(CCc3ccccc3)c(=O)c3c4c(sc3n12)COC(C)(C)C4,3.35,0.116 (active),71%
O=C1CCCC2=C1C(c1cccs1)n1nc(SCc3ccccc3F)nc1N2 (stereo unspecified),2.51,0.0631 (active),69.6%
O=C(COc1ccccc1)N1CCN(c2ncnc3c2cnn3-c2ccccc2)CC1,-0.402,-0.0084 (inactive),53.8%
Cc1cc(C)cc(OCc2nnc(SCC(=O)c3ccc(Br)cc3)o2)c1,-0.893,-0.0094 (inactive),92.3%

Structure (SMILES),slope difference,toxicity enhancement factor,viability
CCOC(=O)/C(C#N)=C/c1cc(C)n(-c2ccc(C)cc2)c1C,-0.0151,-0.0003 (inactive),63.7%
O=C(O)Cc1ccc(-c2ccccc2)cc1,-0.343,-0.0033 (inactive),99.6%
CC(C)Cc1ccc(C(C)C(=O)O)cc1 (stereo unspecified),-0.62,-0.0059 (inactive),93.7%
COc1cc(/C=C/C(=O)CC(=O)/C=C/c2ccc(O)c(OC)c2)ccc1O,-2.01,-0.0391 (inactive),24.1%
O=C(O)c1ccccc1O,-0.779,-0.0072 (inactive),100%
CC1CN(c2nc3ccccn3c(=O)c2/C=C(\C#N)S(=O)(=O)c2ccccc2)CC(C)O1 (stereo unspecified),3.36,0.0581 (active),93.3%
CCN(CC)C(=O)CSc1nc2c(sc(=S)n2-c2ccccc2)c(=O)n1Cc1ccco1,3.95,0.0846 (active),87.8%
COc1ccc2cc(C(c3nnnn3C(C)(C)C)N3CCc4ccccc4C3)c(=O)[nH]c2c1 (stereo unspecified),-0.322,-0.0045 (inactive),76.3%
O=C(Cc1cccs1)N1CCC(c2nc3c(nnn3Cc3ccccc3Cl)c(=O)[nH]2)CC1,-0.454,-0.0052 (inactive),82.5%
CC1(C)CC(=O)C2=C(C1)N(c1ccccc1)C(N)=C(C#N)C2c1cccnc1 (stereo unspecified),2.68,0.105 (active),60%
Cc1cccc(Cn2c(NCC(C)O)nc3c2c(=O)n(C)c(=O)n3C)c1 (stereo unspecified),-0.509,-0.0055 (inactive),93.7%
COc1ccc(N2C(=O)C(Cl)=C(N3CCCC3)C2=O)cc1,-0.145,-0.0016 (inactive),91.8%
COc1ccc(C(c2nnnn2C(C)(C)C)N2CCN(c3nc4ccccc4s3)CC2)cc1OC (stereo unspecified),-1.39,-0.0199 (inactive),71.9%
CCOC(=O)N1CCC(Nc2c(Nc3cccc(CC)c3)c(=O)c2=O)CC1,5.23,0.268 (active),73.6%
CCCCCC(O)c1cccc(OCc2ccc3ccccc3n2)c1 (stereo unspecified),-0.009,-0.0001 (inactive),102%
CCOC(=O)c1sc(NC(=O)CSc2nnc(-c3ccco3)n2CC)c(C(=O)OCC)c1C,3.89,0.364 (active),54.8%
CN1C(=O)C(CC(=O)Nc2ccc3c(c2)Cc2ccccc2-3)N(C)C1=O (stereo unspecified),-0.0851,-0.0009 (inactive),94.5%
CN1C(C(=O)Nc2ccccn2)=C(O)c2ccccc2S1(=O)=O,-0.409,-0.0045 (inactive),92.3%
COc1ccc(Cl)cc1C(=O)Nc1ccccc1N1CCN(C(=O)C(C)C)CC1,-0.352,-0.0048 (inactive),75.7%
CCOC(=O)c1c(C)[nH]c(N=Nc2ccc(C)cc2)c1C,-0.597,-0.006 (inactive),98.7%
COc1ccc(C)cc1-n1c(N)c(C#N)c(C#N)c1-c1ccc(OC)c(OC)c1OC,2.33,0.077 (active),61.5%
CCOc1nc2c(c(=O)n(C)c(=O)n2C)n1Cc1ccccc1Cl,-0.531,-0.0077 (inactive),71%
CC1(C)CC(=O)C2=C(C1)N(c1ccccc1)C(N)=C(C#N)C2c1ccccc1 (stereo unspecified),3.21,0.108 (active),73.3%
CS(=O)(=O)Nc1ccc([N+](=O)[O-])cc1Oc1ccccc1,-0.667,-0.0071 (inactive),97.8%

Structure (SMILES),slope difference,toxicity enhancement factor,viability
Cc1oncc1C(=O)Nc1ccc(C(F)(F)F)cc1,-0.34,-0.0035 (inactive),96.5%
CCCc1cc(Nc2c(C)n(C)n(-c3ccccc3)c2=O)n2c(nc3ccccc32)c1C#N,4.27,0.0896 (active),97.6%
CC1=NN(C(N)=S)C(=O)C1N=Nc1ccccc1C (stereo unspecified),-0.556,-0.0057 (inactive),92.1%
Cc1ccc(Cn2c(N3CCCCCC3)nc3c2c(=O)[nH]c(=O)n3C)cc1,-0.91,-0.0097 (inactive),88.2%
Cc1ccc(/C=N/Nc2ncc(Cl)cc2Cl)s1,-0.555,-0.0071 (inactive),70.4%
N#CC1=C(N)N(c2ccccc2)C2=C(C(=O)CCC2)C1c1ccccc1 (stereo unspecified),4.41,0.144 (active),70.1%
CC(C)(C)C(=O)[C@@H]1[C@@H]2C(=O)N(C3CCCCC3)C(=O)[C@@H]2[C@H]2c3ccccc3C=CN12,2.83,0.061 (active),85.2%
COc1ccccc1Nc1nc(N)nc(CN2CCOCC2)n1,-0.589,-0.0058 (inactive),98.2%
C=CCN1C(=O)/C(=C2/Sc3ccccc3N2C)SC1=Nc1c(C)n[nH]c1C,4.41,0.241 (active),66.9%
CSc1cccc(NC(=O)C2CCN(S(C)(=O)=O)CC2)c1,-0.244,-0.0028 (inactive),94.7%
c1ccc2c(c1)nc1n2CN(Cc2ccc3c(c2)OCO3)CN1,-0.301,-0.0032 (inactive),85.8%
c1ccc(-c2nc(N3CCOCC3)c3ccccc3n2)nc1,-2.79,-0.0278 (inactive),87%
CC(=O)Oc1cccc2c1C(=O)c1c(OC(C)=O)cc(C(=O)O)cc1C2=O,-1.12,-0.0114 (inactive),89.5%
O=C(NCCCn1ccnc1)c1sc2cccc(F)c2c1Cl,-0.0975,-0.001 (inactive),96.9%
Cc1ccc(Cl)c(Nc2ccccc2C(=O)O)c1Cl,-0.97,-0.0098 (inactive),92.5%
CCCNc1nc2c(c(=O)n(C)c(=O)n2C)n1Cc1ccc(F)cc1,-0.107,-0.0012 (inactive),92.8%
Cc1ccc(-n2ncc3c(N4CCN(c5ccccc5)CC4)ncnc32)c(C)c1,-1.27,-0.037 (inactive),27.4%
Cc1cccc(OCc2nnc(SCC(=O)c3ccccc3)o2)c1,-0.739,-0.007 (inactive),97.4%
O=C(O)c1ccc(-n2nnnc2SCc2ccccc2)cc1,-0.76,-0.0082 (inactive),88.7%
c1ccc2sc(N3CN(CCN4CCOCC4)CN(c4nc5ccccc5s4)C3)nc2c1,-1.81,-0.0158 (inactive),104%
COC(=O)Nc1ccc(S(=O)(=O)Nc2ccc(O)cc2)cc1,-0.156,-0.0016 (inactive),90.5%
COc1ccc(N2C(N)=C(C#N)C(c3cccnc3)C3=C2CC(C)(C)CC3=O)cc1 (stereo unspecified),2.07,0.0615 (active),63%
COc1ccc(NC(=O)C2C3C=CC(C3)C2C(=O)NCc2ccccn2)c(OC)c1 (stereo unspecified),-1.73,-0.0167 (inactive),88.7%
c1ccc2c(N3CCOCC3)nc(-c3ccncc3)nc2c1,-1.84,-0.0239 (inactive),66.1%
